Reference: PubChem BioAssay (NCI)
About 83,000 compounds went through this panel and 20% of them were active in at least one assay; those are over-represented in the sample as a whole.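 Growth was measured after 48 h exposure to one concentration of compound in 96-well plates. Values under 10 count as active.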 Activity calls are given as the source filed them.

Legend:
Assay in all cases: NCI-60 one-dose screen, 48 h (100 = growth as untreated, 0 = no growth, -100 = all killed)
Settings in all cases: 10 µM unless noted
[1] = test system: T-47D breast
[2] = test system: BT-549 breast
[3] = test system: MDA-MB-435 melanoma
[4] = test system: SW-620 colon
[5] = test system: MCF7 breast
[6] = test system: HCT-116 colon
[7] = test system: HCC-2998 colon
[8] = test system: KM12 colon

Measured: growth

CC(C)(C)OC(=O)N1C/C(=C\c2cccs2)C(=O)/C(=C/c2cccs2)C1
inactive: [1] 82.5% | [2] 97.6% | [3] 99.7% | [4] 84.5% | [5] 39.1% | [6] 63.5% | [7] 106% | [8] 97.2%

CCN(CC)CCSc1c2ccc(Cl)cc2nc2ccc(OC)cc12
inactive: [2] 107% | [3] 109% | [5] 33.8% | [6] 50.3% | [7] 97.3% | [8] 99.1%
active: [1] -39.9% | [4] 4.29%

CCOC(=O)CC/C(C)=N\Nc1ccc([N+](=O)[O-])cc1
inactive: [1] 41.8% | [2] 82.4% | [3] 28.4% | [4] 57.2% | [5] 79.9% | [6] 48.7% | [7] 60.4% | [8] 22.2%

COc1ccc(C2CC(c3cccs3)=NN2c2ccc(S(=O)(=O)NC(=O)NCc3cccc(OC)c3)cc2)cc1 (stereo not drawn)
inactive: [1] 85.7% | [2] 116% | [3] 52.3% | [4] 107% | [5] 99% | [6] 98.8% | [7] 111% | [8] 98.5%

O=c1[nH]c(CN2CCN(c3ccccc3F)CC2)nc2sc3c(c12)CCC3
inactive: [1] 99.1% | [2] 98.8% | [3] 118% | [4] 105% | [5] 107% | [6] 105% | [7] 117% | [8] 106%

CN1C(=O)[C@H]2c3c1cccc3[C@@]13NC(=O)O[C@H]1[C@H](CCC3(C)C)C2(C)C
inactive: [1] 87.8% | [2] 102% | [3] 102% | [4] 114% | [5] 99.7% | [6] 103% | [7] 106% | [8] 103%

C=C1C(=O)O[C@H]2[C@H]1CC/C(COC(=O)NCCc1ccc(Br)cc1)=C\CC[C@@]1(C)O[C@@H]21
inactive: [3] 23.9% | [7] 71.1% | [8] 55.4%
active: [1] -21% | [2] -9.87% | [4] -55.6% | [5] 4.4% | [6] -72.1%

CCN(CC)CCCC(C)N=c1cc(Nc2cc(=NC(C)CCCN(CC)CC)c3cc(OC)ccc3o2)oc2ccc(OC)cc12 (stereo not drawn)
inactive: [1] 25.8%
active: [2] -69.4% | [3] -87.4% | [4] -2.14% | [5] -26.8% | [6] -21.2% | [7] -88.9% | [8] -4.99%

COc1ccc(S(=O)(=O)Nc2cc(/C=C\c3cc(OC)c(OC)c(OC)c3)cc(OC)c2OC)cc1OC
inactive: [1] 43.8% | [2] 47% | [4] 25.5% | [5] 18.1% | [6] 15.6% | [7] 21.1% | [8] 21.7%
active: [3] -66.5%

CCN1C(=O)N[C@H]2[C@@H]3NC(=O)c4ccc(Cl)n4[C@@H]3C[C@]21O
active: [1] -7.84% | [2] -23.4% | [3] 0.981% | [5] 1.38% | [6] 0.673% | [7] 2.42% | [8] 5.68%

COc1cc(C(=O)N2CCN(C(=O)c3ccco3)CC2)c(N)cc1OCc1ccccc1
inactive: [1] 97.1% | [2] 105% | [3] 113% | [5] 93.1% | [6] 93.3% | [7] 125% | [8] 103%

N#Cc1ccc(NC(=O)c2ccc3cccnc3c2O)cc1
inactive: [1] 27.3% | [2] 27.7% | [3] 26.2% | [5] 15.8% | [6] 20.3% | [7] 44.6% | [8] 25.7%

O=C(O)C(Cc1ccccc1)N1C(=O)/C(=C/C(Cl)=C/c2ccc([N+](=O)[O-])cc2)SC1=S (stereo not drawn)
active: [1] 1.08% | [2] -28.1% | [3] -41.7% | [6] -59.5% | [7] 3.58%
inactive: [5] 26.1% | [8] 14.8%

C=CCOc1ccc(/C(O)=C2\C(=O)C(=O)N(c3nccs3)C2c2ccccc2F)cc1 (stereo not drawn)
inactive: [1] 100% | [2] 113% | [3] 94% | [5] 112% | [6] 95.4% | [7] 107% | [8] 89.4%

Nc1nc(-c2cc3ccccc3o2)cc(=O)c(=O)[nH]1
inactive: [1] 104% | [2] 106% | [3] 105% | [4] 102% | [5] 91% | [6] 110% | [8] 105%

NCCSC(c1ccccc1)(c1ccccc1)c1ccccc1
active: [3] -52.9% | [5] 2.6% | [6] 7.63% | [7] -41.7%
inactive: [1] 25.6% | [2] 22.1% | [8] 17.9%

C/C(=N\NC(=O)CC#N)c1cc2cc(Cl)ccc2o1
inactive: [1] 78.4% | [2] 125% | [3] 106% | [4] 102% | [5] 72.2% | [6] 107% | [8] 98.9%
